Assay results taken from PubChem BioAssay (NCATS).
A number with no mark means an inactive call. Inconclusive results are not listed. Entries that show only a call come without a potency. Calls of active or inactive are those of the source. The call rests on the fitted dose curve; in most records, active means well fitted curve in the direction sought with a large enough effect; inconclusive means small, poorly fitted or top-dose-only effect, or another doubt; inactive means no such curve, though single readings can be large; an effect the other way counts as inactive or inconclusive.

Experiments:
[1] = molecular target: Tyrosine-protein kinase Yes (Homo sapiens) (UniProt P07947); test: qHTS for small molecule inhibitors of Yes1 kinase: Primary Screen (AID 686947); further: nearly all actives have a fitted effect of over 60% in size; further: potency means the concentration at half of the fitted maximal effect
Chain of Tyrosine-protein kinase Yes (Homo sapiens) (P07947 whole entry, looked up): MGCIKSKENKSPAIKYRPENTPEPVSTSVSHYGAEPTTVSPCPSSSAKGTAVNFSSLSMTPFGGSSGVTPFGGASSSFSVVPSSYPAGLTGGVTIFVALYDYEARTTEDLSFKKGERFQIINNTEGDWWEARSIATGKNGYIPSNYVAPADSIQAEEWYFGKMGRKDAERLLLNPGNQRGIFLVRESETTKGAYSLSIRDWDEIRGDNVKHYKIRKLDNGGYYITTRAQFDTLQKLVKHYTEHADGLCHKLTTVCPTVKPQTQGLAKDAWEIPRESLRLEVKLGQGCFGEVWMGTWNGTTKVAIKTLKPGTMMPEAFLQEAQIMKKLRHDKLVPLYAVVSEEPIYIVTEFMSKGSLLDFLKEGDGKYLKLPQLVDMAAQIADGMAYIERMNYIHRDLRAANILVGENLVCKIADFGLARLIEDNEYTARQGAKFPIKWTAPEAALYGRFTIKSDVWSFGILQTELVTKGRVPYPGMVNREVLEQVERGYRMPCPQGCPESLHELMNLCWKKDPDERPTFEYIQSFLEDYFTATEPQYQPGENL
Outline: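 Yes1 (4 nM) preincubated 20 min with compound, then 60 min room-temperature reaction with 0.1 mM ATP and 0.3 mg/mL poly(E4Y) in pH 7.5 Tris, 10 mM MgCl2. ADP measured by ADP-Glo luminescence, normalised to enzyme/no-enzyme controls.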

[2] = qHTS for small molecule inhibitors of Yes1 kinase: Counter Assay (AID 686950);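 further: no kinase present so only ADP-Glo detection of a fixed ADP amount is tested; luminescence from ADP-Glo reporting ADP in a fixed ATP and ADP mixture; series mostly up to about 77 µM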
Outline: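 Enzyme-free ADP-Glo interference check: compounds were preincubated 20 min in buffer, then an ATP/ADP mix (0.08 mM ATP, 0.02 mM ADP final) was added for 60 min at room temperature before two-step ADP-Glo luminescence detection.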

[3] = molecular target: Arylsulfatase A (Homo sapiens) (UniProt P15289); test: qHTS screen for enhancers of Arylsulfatase A (ASA1): LOPAC Validation Assay (AID 720538); conditions: outcome: dose series up to 57.5 µM
Chain of Arylsulfatase A (Homo sapiens) (P15289 whole entry, looked up): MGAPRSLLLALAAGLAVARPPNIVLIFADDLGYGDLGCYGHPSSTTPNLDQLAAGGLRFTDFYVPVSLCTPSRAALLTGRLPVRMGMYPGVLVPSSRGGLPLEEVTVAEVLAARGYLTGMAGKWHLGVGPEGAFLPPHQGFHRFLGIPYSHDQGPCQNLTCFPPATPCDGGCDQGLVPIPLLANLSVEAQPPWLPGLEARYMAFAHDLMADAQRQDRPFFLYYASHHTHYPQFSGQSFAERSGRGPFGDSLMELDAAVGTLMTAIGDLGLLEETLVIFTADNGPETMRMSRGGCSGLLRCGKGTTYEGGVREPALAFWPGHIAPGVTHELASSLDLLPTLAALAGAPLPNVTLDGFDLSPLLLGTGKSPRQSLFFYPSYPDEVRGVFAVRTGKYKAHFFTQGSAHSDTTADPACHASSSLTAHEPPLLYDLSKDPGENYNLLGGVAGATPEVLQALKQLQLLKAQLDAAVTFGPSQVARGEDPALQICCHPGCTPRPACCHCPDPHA
Outline: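 Cell-based enhancement test: residual ASA activity in SV40-transformed I179S patient fibroblasts is measured by pNCS turnover (0.5mM final, 14h, room temperature) following 48h compound incubation; higher fluorescence indicates activation.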

[4] = qHTS for compounds that reverse cellular toxicity of Amyloid beta (A-beta) peptide in yeast: LOPAC Validation Assay (AID 720559)
Outline: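 Here, A-beta-toxic yeast grow with test compounds at 30 C for 48 hr before optical density at 600 nm is recorded; data are normalized against DMSO and the FeCl3-clioquinol control.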

[5] = molecular target: T1, Hexokinase-4 (Homo sapiens) + Glucokinase regulatory protein (Homo sapiens) (UniProt P35557+Q14397); test: qHTS assay for inhibitors of recombinant human GCK-GKRP interaction: Diaphorase-coupled assay (AID 743205)
T1 sequence (P35557 whole entry, looked up): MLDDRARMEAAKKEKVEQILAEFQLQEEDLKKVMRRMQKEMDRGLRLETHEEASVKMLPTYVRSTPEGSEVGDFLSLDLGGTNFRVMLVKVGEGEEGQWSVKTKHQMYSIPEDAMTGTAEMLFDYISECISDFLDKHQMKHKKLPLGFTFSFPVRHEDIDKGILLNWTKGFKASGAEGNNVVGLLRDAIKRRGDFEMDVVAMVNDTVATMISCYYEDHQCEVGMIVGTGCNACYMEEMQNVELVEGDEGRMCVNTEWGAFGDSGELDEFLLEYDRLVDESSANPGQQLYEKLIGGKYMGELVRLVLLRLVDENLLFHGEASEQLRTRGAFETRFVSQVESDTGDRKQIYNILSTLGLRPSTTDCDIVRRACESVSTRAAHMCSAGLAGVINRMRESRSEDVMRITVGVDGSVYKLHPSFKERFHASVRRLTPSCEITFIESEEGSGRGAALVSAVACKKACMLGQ
T1 sequence (Q14397 whole entry, looked up): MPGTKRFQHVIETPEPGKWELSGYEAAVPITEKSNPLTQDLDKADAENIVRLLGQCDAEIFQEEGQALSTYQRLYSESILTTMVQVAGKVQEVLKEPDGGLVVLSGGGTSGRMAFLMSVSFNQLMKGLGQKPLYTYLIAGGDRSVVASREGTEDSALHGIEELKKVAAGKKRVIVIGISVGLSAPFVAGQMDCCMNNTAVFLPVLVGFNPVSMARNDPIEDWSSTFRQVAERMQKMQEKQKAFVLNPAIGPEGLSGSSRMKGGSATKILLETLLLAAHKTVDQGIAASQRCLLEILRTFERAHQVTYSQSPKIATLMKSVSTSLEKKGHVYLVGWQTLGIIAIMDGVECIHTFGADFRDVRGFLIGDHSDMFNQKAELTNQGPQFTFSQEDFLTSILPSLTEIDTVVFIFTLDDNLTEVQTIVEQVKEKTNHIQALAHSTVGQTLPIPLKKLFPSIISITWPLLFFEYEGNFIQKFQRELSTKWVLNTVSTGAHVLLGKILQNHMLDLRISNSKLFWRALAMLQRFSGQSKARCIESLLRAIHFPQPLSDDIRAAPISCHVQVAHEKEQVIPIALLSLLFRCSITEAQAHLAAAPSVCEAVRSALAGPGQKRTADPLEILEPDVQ
Outline: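 Signal derives from resorufin generated by diaphorase, linked to GCK turnover of glucose (5 mM) and ATP (0.4 mM). Enzyme complex was added after a 20-minute compound preincubation and monitored for 30 minutes.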

[6] = molecular target: T1, Hexokinase-4 (Homo sapiens) + Glucokinase regulatory protein (Homo sapiens); test: qHTS assay for inhibitors of recombinant human GCK-GKRP interaction: ADP-Glo assay (AID 743206)
Outline: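 GST-GCK and FLAG-GKRP (15 nM each in the dispensed mix, with 2 uM S6P) react with 0.4 mM ATP and 5 mM glucose (final) in Hepes pH 7.6 for 60 min at room temperature. ADP is measured by ADP-Glo luminescence.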

[7] = qHTS for Activators of Parkin Expression: LOPAC Validation Assay (NLuc Reporter) (AID 720572)
Outline: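 Neuronal line stably carrying a FLuc/NLuc coincidence reporter under the Parkin promoter, seeded 24 h, then dosed in 7-point series for 24 h at 37 C. NLuc luminescence read after FLuc; normalized to DMSO and positive control (100%).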

[8] = qHTS for Activators of Parkin Expression: LOPAC Validation Assay (FLuc Reporter) (AID 720573)
Outline: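 Readout is FLuc luminescence from neuronal reporter cells (Parkin promoter, FLuc plus NLuc) after 24 h compound exposure in dose response. Values normalized to neutral DMSO and positive-control compounds.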

[9] = molecular target: T1, Hexokinase-4 (Homo sapiens) + Glucokinase regulatory protein (Homo sapiens); test: qHTS assay for inhibitors of recombinant human GCK-GKRP interaction: HTRF assay (AID 743207)
Outline: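 Titration screening format: recombinant GST-GCK and FLAG-GKRP at 5 nM, S6P at 2 uM, labelled anti-tag antibodies, 60 min at RT, dual-wavelength HTRF readout.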

CC(C)OC(=O)C1=CN(C(=O)c2ccc(F)c(F)c2)CC(C)(C)c2c1[nH]c1ccccc21
Potency [1]: inactive | outcome [2]: inactive

O=C(Nc1nc2ccccc2n1CCN1CCOCC1)c1cccc([N+](=O)[O-])c1
Potency [1]: inactive | outcome [2]: inactive | outcome [3]: inactive | outcome [4]: inactive | outcome [5]: inactive | outcome [6]: inactive

CCOc1ccn(-c2ccc(F)cc2)c(=O)c1C(=O)Nc1ccc(Oc2ccnc(N)c2Cl)c(F)c1
Potency [1]: 1.94 µM (active) | outcome [2]: inactive

CS(=O)(=O)c1ccc(C(=O)Nc2ccc(Cl)c(-c3ccccn3)c2)c(Cl)c1
Potency [1]: inactive | outcome [2]: inactive

Nc1nc2ccc(OC(F)(F)F)cc2s1
Potency [1]: inactive | outcome [2]: inactive | outcome [4]: inactive | Potency [7]: inactive | outcome [5]: inactive | outcome [6]: inactive

COc1cc(F)c(F)c(Nc2ccc(I)cc2F)c1NS(=O)(=O)C1(C[C@H](O)CO)CC1
outcome [2]: inactive

C#Cc1cccc(Nc2ncnc3cc(OCCOC)c(OCCOC)cc23)c1
outcome [2]: inactive

Clc1ccc(Nc2nnc(Cc3ccncc3)c3ccccc23)cc1
outcome [2]: inactive

CC1(C)CNc2cc(NC(=O)c3cccnc3NCc3ccncc3)ccc21
outcome [2]: inactive

Cc1c(CCOc2ccc(C(=O)O)cc2)c2cc(Cl)ccc2n1C(c1ccccc1)c1ccccc1
outcome [2]: inactive

Cc1cccc(-c2[nH]c(C(C)(C)C)nc2-c2ccc3nccnc3c2)n1
Potency [1]: 0.688 µM (active) | outcome [2]: inactive | outcome [3]: inactive | outcome [4]: inactive | outcome [8]: inactive | outcome [5]: inactive | outcome [6]: inactive

CCCCCCCc1ccc(CCc2cccc(O)c2C(=O)O)cc1
outcome [2]: inactive

Nc1nc2[nH]cc(CCc3ccc(C(=O)N[C@@H](CCC(=O)O)C(=O)O)cc3)c2c(=O)[nH]1
outcome [2]: inactive

Fc1ccc(Cl)cc1-c1nc(Nc2ccncc2)c2nccnc2n1
Potency [1]: inactive | outcome [2]: inactive

CCC(=O)N[C@H]1CC[C@H](C(=O)N(C)c2ccc(-c3nc4ccccc4o3)cc2)C1
outcome [2]: inactive

Cc1csc(NC(=O)c2sc3nc4c(c(C(F)(F)F)c3c2N)CCC4)n1
Potency [1]: inactive | outcome [2]: inactive

Nc1ncnc2nc(-c3ccc(N4CCOCC4)nc3)cc(-c3cccc(Br)c3)c12
Potency [1]: 3.45 µM (active) | outcome [2]: inactive | outcome [3]: inactive | outcome [4]: inactive

OC(CN1CCC(Cc2ccc(F)cc2)CC1)c1ccc(Cl)cc1 (configuration not stated)
Potency [1]: inactive | outcome [2]: inactive | outcome [3]: inactive | outcome [4]: inactive | outcome [8]: inactive | outcome [5]: inactive | outcome [6]: inactive

NC(=O)c1ccc(I)c([N+](=O)[O-])c1
outcome [2]: inactive

Cc1ccc(NC(=O)c2cccc(C(C)(C)C#N)c2)cc1Nc1ccc2ncn(C)c(=O)c2c1
outcome [2]: inactive

CCCc1nc2c(C)cc(-c3nc4ccccc4n3C)cc2n1Cc1ccc(-c2ccccc2C(=O)O)cc1
Potency [1]: inactive | outcome [2]: inactive

C[C@@H]1C[C@H]2[C@@H]3CCC4=CC(=O)C=C[C@]4(C)C3(F)[C@@H](O)C[C@]2(C)[C@@]1(O)C(=O)CO (some centres not stated)
Potency [1]: 34.5 µM (active) | outcome [2]: inactive

NC(=O)c1ccc(-c2nc(-c3ccc4c(c3)OCO4)c(-c3ccccn3)[nH]2)cc1
Potency [1]: inactive | outcome [2]: inactive

CCC(C)N(C)C(=O)c1cc2ccccc2c(-c2ccccc2Cl)n1 (configuration not stated)
Potency [1]: inactive | outcome [2]: inactive | outcome [3]: inactive | outcome [4]: inactive | outcome [8]: inactive | outcome [5]: inactive | outcome [6]: inactive

OC(CCN1CCCCC1)(c1ccccc1)C1CC2C=CC1C2 (configuration not stated)
outcome [3]: inactive | outcome [4]: inactive | outcome [8]: inactive | outcome [5]: inactive | outcome [6]: inactive

Cc1ccc(N(CC2=NCCN2)c2cccc(O)c2)cc1
outcome [4]: inactive | outcome [8]: inactive | outcome [5]: inactive | outcome [6]: inactive

NCCc1ccc(O)c(O)c1
outcome [4]: inactive | outcome [8]: inactive | outcome [5]: inactive | outcome [6]: inactive

Clc1cccc(Cl)c1NC1=NCCN1
outcome [4]: inactive | outcome [8]: inactive | outcome [5]: inactive | outcome [6]: inactive | outcome [9]: inactive

Cc1cc2c(F)c(Oc3ncnn4cc(OC[C@@H](C)O)c(C)c34)ccc2[nH]1
outcome [2]: inactive

CC(C)c1onc(-c2c(Cl)cccc2Cl)c1COc1ccc(/C=C/c2cccc(C(=O)O)c2)c(Cl)c1
outcome [2]: inactive

Cc1cn[nH]c1
outcome [3]: inactive | outcome [4]: inactive | outcome [8]: inactive | outcome [5]: inactive | outcome [6]: inactive

CC(C)NCC(O)COc1ccc(COCCOC(C)C)cc1 (configuration not stated)
outcome [3]: inactive; inhibitor; fitted 0.3793 uM | outcome [4]: inactive | outcome [8]: inactive | outcome [5]: inactive | outcome [6]: inactive

CCn1cc(C(=O)O)c(=O)c2cc(F)c(N3CCNC(C)C3)c(F)c21 (configuration not stated)
outcome [3]: inactive | outcome [4]: inactive | outcome [8]: inactive | outcome [5]: inactive | outcome [6]: inactive

CC(C)(C)OC(=O)CN(Cc1ccc(Cl)cc1)Cc1ccc([N+](=O)[O-])s1
outcome [2]: inactive

COc1ccc(CCN2CCN(CCCc3ccccc3)CC2)cc1OC
outcome [2]: inactive

CCOC(=O)N1CCC(=C2c3ccc(Cl)cc3CCc3cccnc32)CC1
outcome [4]: inactive | outcome [8]: inactive | outcome [5]: inactive | outcome [6]: inactive | outcome [9]: inactive

CC(C)C[C@H](NC(=O)[C@@H](O)[C@H](N)Cc1ccccc1)C(=O)O
outcome [2]: inactive | outcome [3]: inactive | outcome [4]: inactive | Potency [7]: inactive | outcome [8]: inactive | outcome [5]: inactive | outcome [6]: inactive

CCCCNc1cc(C(=O)O)cc(S(N)(=O)=O)c1Oc1ccccc1
outcome [3]: inactive | outcome [4]: inactive | outcome [8]: inactive | outcome [5]: inactive | outcome [6]: inactive
